These results are taken from PubChem BioAssay (NCI).

A short description of test [1]: NCI Yeast Anticancer Drug Screen. Data for the rad50 strain (AID 155).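 Further: 0% = growth of vehicle-only cultures of the same strain.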 Particulars: S. cerevisiae rad50 strain growth inhibition; at 50.0 µM; active compounds read high. The essentials: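 A DNA repair-deficient yeast mutant serves as the test organism; compound-induced growth inhibition is calculated against vehicle-treated cells.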
A short description of test [2]: NCI Yeast Anticancer Drug Screen. Data for the mec2-1 strain (AID 157). Particulars: S. cerevisiae mec2-1 strain, at 50.0 µM, active compounds read high. The essentials:
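Vehicle-treated cultures served as reference for growth inhibition of compound-exposed mec2-1 yeast.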

A short description of test [3]: NCI Yeast Anticancer Drug Screen. Data for the cln2 rad14 strain (AID 165).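 Further: 0% = growth equal to vehicle treated cultures.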 Particulars: S. cerevisiae cln2 rad14 strain, at 50.0 µM, active compounds read high. The gist of the method: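 Each compound was tested on cln2 rad14 yeast. Inhibition of growth was calculated against vehicle-exposed controls.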
Test [4] is described as follows: NCI Yeast Anticancer Drug Screen. Data for the bub3 strain (AID 167). Particulars: S. cerevisiae bub3 mutant strain, at 50.0 µM, active compounds read high. The essentials:
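Inhibition values come from growth of compound-treated mutant yeast normalised to vehicle-treated controls.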

A short description of test [5]: NCI Yeast Anticancer Drug Screen. Data for the mlh1 rad18 strain (AID 175). To be noted: S. cerevisiae mlh1 rad18 strain growth inhibition; at 50.0 µM; active compounds read high. The gist of the method:
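Vehicle-treated cultures served as the reference for growth inhibition in a yeast strain carrying DNA damage repair alterations exposed to each compound.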

Test [6] is described as follows: NCI Yeast Anticancer Drug Screen. Data for the sgs1 mgt1 strain (AID 161).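 Further: 0% = growth of cultures given vehicle only.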 Particulars: S. cerevisiae sgs1 mgt1 strain, at 50.0 µM, active compounds read high. The essentials: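 Genetically altered yeast, compound exposure, growth inhibition relative to vehicle.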

The panel holds about 79,000 compounds, 15% with a hit somewhere; the sample as a whole holds those more often. Unmarked numbers belong to inactive results. Activity calls are given as the source filed them. No stated cut-off is given here; in the data, active means growth inhibition above about 70%; inactive means the rest.

As to `CCN(CC)CC(C(=O)Nc1c(C)cccc1C)/C(C)=N\NC(=O)C[N+](C)(C)C` (stereo not given), the growth inhibition in test [1] was 19.4%; in test [2] it was 4.85%; in test [3] it was -21.8%; in test [4] it was -0.7%; in test [5] it was -1.9%.

On to `COc1ccc(/C=C/C(C)=O)c(OC)c1`, for which the growth inhibition was 3% in test [1]; -12.3% in test [2]; -20.6% in test [3]; 0.05% in test [4]; -4.95% in test [5].

On to `O=C1c2ccccc2CCC12OC2c1ccncc1` (stereo not given), for which the growth inhibition in test [1] was 12.1%; in test [2] it was 27.1%; in test [3], 6.75%; in test [4], 39.4%; in test [5], 29.6%.

With `O=c1[nH]c2nc3ccccc3c(=O)n2/c1=C/c1ccc(O)cc1`, the growth inhibition is 9.6% in test [1]; 2.3% in test [2]; 8.95% in test [3]; 7.3% in test [4]; -19.8% in test [5].

Regarding `COc1cc(C=Nc2cc(Cl)c(N=O)c(Cl)c2)ccc1N(CCCCl)CCCCl`, the growth inhibition in test [1] is 33.4%; in test [2], -13%; in test [3] it was -15.8%; in test [4], 2.2%; in test [5] it was 12.3%.

Consider `O=CN(CCO)CCO`, for which the growth inhibition in test [1] is -1.6%; in test [2] it was 1.25%; in test [3] it was 11.1%; in test [4], 7.35%; in test [5] it was -4.2%.

Take `CC(=O)/C(C(=N)C(=O)c1ccccc1)=C(\C)O`: the growth inhibition in test [1] was -12.1%; in test [2], 22.5%; in test [3], -16.6%; in test [4], 4.3%; in test [5] it was 0.25%.

For `O=C(Oc1ccccc1[N+](=O)[O-])Oc1ccccc1[N+](=O)[O-]`, the growth inhibition in test [1] was -3.45%; in test [2], 16.3%; in test [3] it was -29.4%; in test [4], 16.2%; in test [5] it was -2.7%.

Regarding `CN(C)c1ccc2oc3ccccc3c2c1`, the growth inhibition in test [1] was -4.5%; in test [2] it was -4.5%; in test [3], -23.9%; in test [4] it was 5.35%; in test [5], -26.4%.

Turning to `O=C(C[n+]1csc2ccccc21)c1ccc(-c2ccccc2)cc1`, the growth inhibition in test [1] was 18.1%; in test [2], 9.8%; in test [3], -3.05%; in test [4] it was 11.6%; in test [5], 4.85%.

As for `O=C1NC(=O)C2C1C1C=C3c4ccccc4N(c4ccccc4)C32[C@H]2C(=O)NC(=O)[C@@H]12` (stereo not given in full), the growth inhibition in test [1] is -3.4%; in test [2] it was -13.2%; in test [3], 24.9%; in test [4], 17.4%; in test [5], -4.9%.

In the case of `CCCC(C)C1(CC)NC(C)(C)CC(C)O1` (stereo not given), the growth inhibition in test [1] is 2.75%; in test [2] it was 0.8%; in test [3] it was -29.4%; in test [4] it was 4.9%; in test [5], 1.2%.

With `NC1=Nc2cc(C(F)(F)F)ccc2Sc2nc3ccccc3n21`, the growth inhibition in test [1] is 4%; in test [2], -15.8%; in test [3], 13.2%; in test [4] it was 22.4%; in test [5], 5.65%.

As to `OC1(c2ccccc2)c2ccccc2Oc2cc(Cl)ccc21` (stereo not given), the growth inhibition is 9.4% in test [1]; -0.85% in test [2]; 10.3% in test [3]; 2.15% in test [4]; 45.8% in test [5].

For `CCOC(=O)CSc1ccnc(=O)[nH]1`, the growth inhibition in test [1] was -9.25%; in test [2], -8.9%; in test [3], 0.1%; in test [4] it was -16%; in test [5] it was -31.8%.

For the molecule `O=C1OC(c2ccc([N+](=O)[O-])cc2)=N/C1=C\c1cccc([N+](=O)[O-])c1`, the growth inhibition was 23.1% in test [1]; 20.9% in test [2]; 38.2% in test [3]; 22.1% in test [4]; 52% in test [5].

For `Cc1ccc(NC(=S)Nc2ccccc2F)cc1`, the growth inhibition is -8% in test [1]; -13.2% in test [2]; -28.8% in test [3]; 43.5% in test [4]; 10% in test [5].

On to `O=C(NC1CCCCC1)Oc1ccc(-c2ccccc2)cc1Cl`, for which the growth inhibition in test [1] is 98.7% (active); in test [2], 99.3% (active); in test [3], 98.2% (active); in test [4], 99% (active); in test [5], 99.1% (active).

`CCCCOC(=O)c1ccccc1`: the growth inhibition in test [1] is -7%; in test [2], 13.7%; in test [3] it was -2.8%; in test [4], -1.4%; in test [5], 18.1%.

As to `Cc1ccc(C(=O)Nc2c(C)cccc2C)cc1`, the growth inhibition in test [1] is 3.45%; in test [2], -40.7%; in test [3], 3.65%; in test [4], -4.7%; in test [5], -5.95%.

Turning to `N#C/C(=C\NC(N)=S)C(=O)c1ccc2ccccc2c1`, the growth inhibition in test [1] is -14.3%; in test [2], -20.9%; in test [3], 27.5%; in test [4], 0.8%; in test [5], -11.1%.

As for `O=C(Nc1cc(C(F)(F)F)ccc1Cl)c1ccccc1F`, the growth inhibition was 17.1% in test [1]; 29.1% in test [2]; -9.15% in test [3]; 34.9% in test [4]; 18.6% in test [5].

Consider `CC(=O)N=C1N(/C=C2\C(=O)Oc3ccccc3C2=O)C(=O)/C(=C/c2ccc(OC(C)=O)cc2)N1C`, for which the growth inhibition in test [1] was -9.55%; in test [2] it was -17%; in test [3] it was 12.9%; in test [4], 1.05%; in test [5], 0.75%.

For the molecule `Nc1ccc(CCCCc2ccc(Cl)cc2Cl)cc1`, the growth inhibition in test [1] is 98.2% (active); in test [2], 98.2% (active); in test [3] it was 98.1% (active); in test [4], 98% (active); in test [5] it was 98% (active).

With `O=[N+]([O-])c1ccc2nc(/C=C(\O)c3ccccc3)c(/C=C(\O)c3ccc(Cl)cc3)nc2c1`, the growth inhibition is -10.1% in test [1]; -28.2% in test [2]; -66.3% in test [3]; -62.1% in test [4]; -31.2% in test [5].

Turning to `COc1ccc2c(c1)C/C(=C\c1cccc3ccccc13)C2=O`, the growth inhibition is -51.9% in test [1]; -19.3% in test [2]; -23.1% in test [3]; 28.1% in test [4]; -0.7% in test [5].

In the case of `CC(=O)OCC12C(OC(C)=O)C(=O)C3C(OC(C)=O)C14OC3(C)COC(=O)c1cccnc1C(C)C(C)C(=O)OC(C(OC(C)=O)C2OC(C)=O)C4(C)O` (stereo not given), the growth inhibition was -24.6% in test [1]; -31.4% in test [2]; 7.85% in test [3]; -16.1% in test [4]; -85% in test [5].

On to `N#C/C(=C\n1c(=S)[nH]c2ccc([N+](=O)[O-])cc21)c1cccc(Cl)c1`, for which the growth inhibition is -25.2% in test [1]; -13.9% in test [2]; 3.75% in test [3]; -2.45% in test [4]; -11.2% in test [5].

For `COc1cc([C@H]2c3[nH]c4ccccc4c3C[C@H]3COC(=O)N32)cc(OC)c1O`, the growth inhibition in test [1] was 56.5%; in test [6], 25%; in test [3] it was 12.1%; in test [4], 18.9%; in test [5], 51.9%.
